Calls of active or inactive are those of the source. How the source made its calls: active means hit-call score of the fitted dose curve at least 0.9, where 1 is the maximum; inactive means score below 0.9.

Read-out in test [1]: TIMP metallopeptidase inhibitor 1 (TIMP1), TIMP1 (gene 7076)
Kind of test: BSK_hDFCGF_TIMP1: BioMAP Diversity Plus: hDFCGF Assay for TIMP metallopeptidase inhibitor 1 (TIMP1) Biomarker Activity (AID 2283062). The following applies: primary human foreskin fibroblasts; actives raise or lower the signal. The method in brief: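 Human foreskin fibroblast primary cultures dosed for 24 h; secreted/surface TIMP-1 quantified by ELISA. Bidirectional curve fitting against DMSO baseline; cytotoxicity tracked in parallel cultures by SRB total-protein staining.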

Read-out in test [2]: Monokine induced gamma interferon (MIG), CXCL9 (gene 4283)
Kind of test: BSK_hDFCGF_MIG: BioMAP Diversity Plus: hDFCGF Assay for Monokine induced gamma interferon (MIG) Biomarker Activity (AID 2283063). Particulars: primary human foreskin fibroblasts; actives raise or lower the signal. Put shortly:
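MIG/CXCL9 measured by ELISA 24 h after dosing primary human skin fibroblasts. Activity fitted in both directions against DMSO controls. Cytotoxicity was checked in parallel cultures by SRB staining read at 560 nm.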

Read-out in test [3]: Vascular cell adhesion molecule 1 (VCAM1), VCAM1 (gene 7412)
Kind of test: BSK_hDFCGF_VCAM1: BioMAP Diversity Plus: hDFCGF Assay for Vascular cell adhesion molecule 1 (VCAM1) Biomarker Activity (AID 2283065). The following applies: primary human foreskin fibroblasts; actives raise or lower the signal. The method in brief: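 Human foreskin fibroblast primary cells dosed with chemical, VCAM-1 measured by ELISA at 24 h. Bidirectional curve fitting relative to DMSO as negative control/baseline.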

Read-out in test [4]: Plasminogen activator inhibitor-1 (PAI1), SERPINE1 (gene 5054)
Kind of test: BSK_hDFCGF_PAI1: BioMAP Diversity Plus: hDFCGF Assay for Plasminogen activator inhibitor-1 (PAI1) Biomarker Activity (AID 2283066). The following applies: primary human foreskin fibroblasts; actives raise or lower the signal. The method in brief:
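Human foreskin fibroblast primary cells, 24 h chemical exposure; PAI-1 measured by ELISA. Bidirectional fitting relative to DMSO; parallel cultures stained with SRB for total protein to flag overt cytotoxicity.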

Read-out in test [5]: Intercellular Adhesion Molecule 1 (ICAM1), ICAM1 (gene 3383)
Kind of test: BSK_KF3CT_ICAM1: BioMAP Diversity Plus: KF3CT Assay for Intercellular Adhesion Molecule 1 (ICAM1) Biomarker Activity (AID 2283067). The following applies: primary human keratinocytes with fibroblasts; actives raise or lower the signal. Put shortly:
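Human keratinocyte–foreskin fibroblast co-culture was treated for 24 h. Cell-surface ICAM-1 was quantified by ELISA, fitted bidirectionally relative to DMSO. Cytotoxicity was checked in parallel cultures by SRB total-protein staining.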

Read-out in test [6]: Interferon-gamma inducible Protein 10 (IP10), CXCL10 (gene 3627)
Kind of test: BSK_KF3CT_IP10: BioMAP Diversity Plus: KF3CT Assay for Interferon-gamma inducible Protein 10 (IP10) Biomarker Activity (AID 2283068). Particulars: primary human keratinocytes with fibroblasts; actives raise or lower the signal. The method in brief:
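Human keratinocyte plus foreskin fibroblast primary co-culture exposed to test chemical for 24 h; IP-10 measured by ELISA. Concentration-response fitted bidirectionally against DMSO control as baseline.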

The nature of test [7]: BSK_KF3CT_SRB: Viability Assessment in the BioMAP Diversity Plus: KF3CT Assay (AID 2283069).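 Further: total protein by sulforhodamine B staining as a cytotoxicity measure; fitted for both signal gain and loss against DMSO baseline.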 The following applies: primary human keratinocytes with fibroblasts. The method in brief:
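Keratinocytes co-cultured with foreskin fibroblasts (human primary); chemical added, 24 h; fix 10% TCA, stain 0.1% SRB, A560. Bidirectional fit vs DMSO.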

Read-out in test [8]: Interleukin-1 alpha (IL1a), IL1A (gene 3552)
Kind of test: BSK_KF3CT_IL1a: BioMAP Diversity Plus: KF3CT Assay for Interleukin-1 alpha (IL1a) Biomarker Activity (AID 2283070). The following applies: primary human keratinocytes with fibroblasts; actives raise or lower the signal. The method in brief: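 Chemicals were dosed onto co-cultured human keratinocytes and foreskin fibroblasts, IL-1a was quantified by ELISA at 24 h, and activity was fitted in both directions relative to DMSO controls.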

Read-out in test [9]: TIMP metallopeptidase inhibitor 2 (TIMP2), TIMP2 (gene 7077)
Kind of test: BSK_KF3CT_TIMP2: BioMAP Diversity Plus: KF3CT Assay for TIMP metallopeptidase inhibitor 2 (TIMP2) Biomarker Activity (AID 2283071). Particulars: primary human keratinocytes with fibroblasts; actives raise or lower the signal. The method in brief: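 Co-culture of human primary keratinocytes and foreskin fibroblasts, measured 24 h after chemical dosing. TIMP-2 quantified by ELISA and fitted in both directions relative to DMSO. Cytotoxicity checked in parallel cultures by SRB total-protein staining.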

Read-out in test [10]: Transforming growth factor beta 1 (TGFb1), TGFB1 (gene 7040)
Kind of test: BSK_KF3CT_TGFb1: BioMAP Diversity Plus: KF3CT Assay for Transforming growth factor beta 1 (TGFb1) Biomarker Activity (AID 2283072). The following applies: primary human keratinocytes with fibroblasts; actives raise or lower the signal. The method in brief: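 Human keratinocyte/foreskin fibroblast co-culture; TGF-b1 measured by ELISA 24 h after dosing, fitted bidirectionally versus DMSO. Cytotoxicity checked in parallel cultures by total protein (SRB staining, 560 nm).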

Read-out in test [11]: C-C motif chemokine 2 (Homo sapiens) (UniProt P13500)
Kind of test: BSK_KF3CT_MCP1: BioMAP Diversity Plus: KF3CT Assay for Monocyte Chemoattractant Protein 1 (MCP1/CCL2) Biomarker Activity (AID 2283073). Particulars: primary human keratinocytes with fibroblasts; actives raise or lower the signal. Put shortly: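 Human keratinocyte–foreskin fibroblast co-culture; MCP-1 measured by ELISA 24 h after dosing. Bidirectional fit vs DMSO; cytotoxicity tracked by SRB total protein in parallel cultures.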

Read-out in test [12]: Matrix Metallopeptidase 9 (MMP9), MMP9 (gene 4318)
Kind of test: BSK_KF3CT_MMP9: BioMAP Diversity Plus: KF3CT Assay for Matrix Metallopeptidase 9 (MMP9) Biomarker Activity (AID 2283074).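 On AC50: MMP9 protein level quantified by ELISA in the co-culture.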 Particulars: primary human keratinocytes with fibroblasts; actives raise or lower the signal. The method in brief: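 Human keratinocyte/foreskin fibroblast co-culture; compound added; 24 h; MMP-9 by ELISA; bidirectional fit vs DMSO baseline.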

Read-out in test [13]: urokinase plasminogen activator (uPA), PLAU (gene 5328)
Kind of test: BSK_KF3CT_uPA: BioMAP Diversity Plus: KF3CT Assay for urokinase plasminogen activator (uPA) Biomarker Activity (AID 2283075). Particulars: primary human keratinocytes with fibroblasts; actives raise or lower the signal. Put shortly:
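ELISA readout of uPA, analyzed for signal gain or loss relative to DMSO, from a human primary keratinocyte–foreskin fibroblast co-culture measured 24 h after chemical treatment.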

Read-out in another test: CD40, CD40 (gene 958)
Kind of test: BSK_LPS_CD40: BioMAP Diversity Plus: LPS Assay for CD40 Biomarker Activity (AID 2283076). Particulars: primary human HUVEC with PBMC; actives raise or lower the signal. Put shortly:
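HUVEC plus PBMC co-culture stimulated with LPS; CD40 quantified by ELISA 24 h after compound dosing. Fitting was bidirectional relative to DMSO. SRB staining of parallel cultures flagged overt cytotoxicity.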

Read-out in test [14]: E-selectin (Homo sapiens) (UniProt P16581)
Kind of test: BSK_LPS_Eselectin: BioMAP Diversity Plus: LPS Assay for Eselectin Biomarker Activity (AID 2283077). The following applies: primary human HUVEC with PBMC; actives raise or lower the signal. The method in brief: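 Human umbilical vein endothelial cells co-cultured with PBMC under LPS stimulation; cell-surface E-selectin measured by ELISA 24 h after dosing. Change in either direction versus DMSO, with SRB total-protein staining in parallel cultures for cytotoxicity.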

Read-out in test [15]: Interleukin-8 (IL8), CXCL8 (gene 3576)
Kind of test: BSK_LPS_IL8: BioMAP Diversity Plus: LPS Assay for Interleukin-8 (IL8) Biomarker Activity (AID 2283078). The following applies: primary human HUVEC with PBMC; actives raise or lower the signal. Put shortly:
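Human umbilical vein endothelial cells co-cultured with PBMC, LPS-stimulated, exposed to compound for 24 h. IL-8 quantified by ELISA; fitted in both directions against DMSO, with SRB total-protein staining of parallel cultures for cytotoxicity.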

A short description of test [16]: BSK_LPS_SRB: Viability Assessment in the BioMAP Diversity Plus: LPS Assay (AID 2283079).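 Further: total protein by sulforhodamine B absorbance as a cytotoxicity measure; measured one day after compound addition; fitted in both directions against DMSO so loss or gain of signal counts.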 Particulars: primary human HUVEC with PBMC. The method in brief: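 Co-culture of human umbilical vein endothelial cells and PBMC, read 24 h after dosing. Total protein by 0.1% SRB staining after 10% TCA fixation, absorbance at 560 nm; bidirectional fit against DMSO.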
Read-out in test [17]: Interleukin-1 alpha (IL1a), IL1A (gene 3552)
Kind of test: BSK_LPS_IL1a: BioMAP Diversity Plus: LPS Assay for Interleukin-1 alpha (IL1a) Biomarker Activity (AID 2283080). The following applies: primary human HUVEC with PBMC; actives raise or lower the signal. Put shortly:
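Human umbilical vein endothelial cells co-cultured with PBMC and stimulated with LPS; IL-1a measured by ELISA 24 h after dosing. Bidirectional fitting against DMSO; cytotoxicity checked by SRB staining in parallel cultures.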

Read-out in test [18]: Monocyte Chemoattractant Protein-1 (MCP1), CCL2 (gene 6347)
Kind of test: BSK_LPS_MCP1: BioMAP Diversity Plus: LPS Assay for Monocyte Chemoattractant Protein-1 (MCP1) Biomarker Activity (AID 2283081).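 On AC50: secreted MCP-1 protein quantified by ELISA in culture supernatant.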 Particulars: primary human HUVEC with PBMC; actives raise or lower the signal. The method in brief: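 Human umbilical vein endothelial cells co-cultured with PBMC, LPS-stimulated; secreted MCP-1 measured by ELISA 24 h after compound addition. Bidirectional curve fitting against DMSO baseline; SRB total-protein staining in parallel cultures for cytotoxicity.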

Read-out in test [19]: Matrix Metallopeptidase 1 (MMP1), MMP1 (gene 4312)
Kind of test: BSK_hDFCGF_MMP1: BioMAP Diversity Plus: hDFCGF Assay for Matrix Metallopeptidase 1 (MMP1) Biomarker Activity (AID 2283064). The following applies: primary human foreskin fibroblasts; actives raise or lower the signal. The method in brief:
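hDFCGF primary fibroblasts (human foreskin); chemical added; 24 h; MMP1 by ELISA; bidirectional fit vs DMSO.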

Sequence of E-selectin (Homo sapiens) (P16581 whole entry, looked up): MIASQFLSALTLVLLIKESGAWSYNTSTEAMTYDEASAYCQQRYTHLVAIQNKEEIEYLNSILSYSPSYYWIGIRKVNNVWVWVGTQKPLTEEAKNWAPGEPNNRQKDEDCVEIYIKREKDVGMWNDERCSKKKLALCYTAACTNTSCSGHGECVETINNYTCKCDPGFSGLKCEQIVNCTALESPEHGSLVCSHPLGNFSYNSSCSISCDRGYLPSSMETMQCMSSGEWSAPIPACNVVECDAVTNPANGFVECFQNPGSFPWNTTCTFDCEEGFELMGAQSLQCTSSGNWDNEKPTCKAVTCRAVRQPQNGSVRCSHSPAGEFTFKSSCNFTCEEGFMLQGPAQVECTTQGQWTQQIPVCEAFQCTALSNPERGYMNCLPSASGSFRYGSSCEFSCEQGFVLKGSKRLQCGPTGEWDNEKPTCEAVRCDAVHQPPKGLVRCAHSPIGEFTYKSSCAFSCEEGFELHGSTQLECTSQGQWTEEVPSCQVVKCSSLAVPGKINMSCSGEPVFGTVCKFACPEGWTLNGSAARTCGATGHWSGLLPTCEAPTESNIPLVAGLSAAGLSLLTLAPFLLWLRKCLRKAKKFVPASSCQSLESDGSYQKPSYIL

For `O=C(Oc1ccc(Br)cc1)N1CCN2CCC1CC2`, the outcome in test [1], in [2], in test [3], in test [4], in test [5] and in [6] was inactive. In addition, the result in [7], in test [8], in test [9], in [10], in test [11] and in [12] was inactive. For the same compound, the outcome is “inactive” in test [13]; “inactive” in the test with CD40, CD40 (gene 958); “inactive” in [14]; “inactive” in test [15]; “inactive” in test [16]; “inactive” in test [17]. For the same compound, in test [18], the result was inactive.
On to `O=[N+]([O-])C(Br)(CO)CO`, for which the AC50 (in general, the midpoint of the concentration-response curve, whichever way the signal moves) in test [1] is 32.9 µM (active); in test [2], 30.2 µM (active); in test [19], 32.3 µM (active); in test [5], 35.8 µM (active); in test [6] it was 34.9 µM (active); in [7], 33.2 µM (active). Besides, the AC50 is 32.5 µM (active) in [8]; 28.5 µM (active) in test [9]; 32 µM (active) in test [10]; 34.4 µM (active) in test [12]; 36.8 µM (active) in test [13]; 29 µM (active) in the test with CD40, CD40 (gene 958). Also, the AC50 is 32.8 µM (active) in [14]; 34.2 µM (active) in [15]; 29.6 µM (active) in test [16]; 34 µM (active) in test [17]; 25.9 µM (active) in test [18]. Besides, the result in test [11] was inactive.
Regarding `Oc1ccccc1Cl`, the outcome in [1], in [2], in test [3], in test [4], in test [5] and in test [6] was inactive. Moreover, the result in test [7], in test [8], in test [9], in test [10], in test [11] and in test [12] was inactive. The outcome in test [13] is “inactive”; with CD40, CD40 (gene 958) it was “inactive”; in [14], “inactive”; in test [15], “inactive”; in test [16] it was “inactive”; in test [17], “inactive”. Also, the result in test [18] was inactive.

For the origin of these results see PubChem BioAssay (EPA / NIEHS).
